According to PubChem BioAssay AID1159580 (chemical genetic matrix, 2015):
Among all 5,500 compounds or so, about 2,000 (36%) were called active. Inconclusive results (about 18%) are left out. Cut-off read from the data, not from the text of the source: active = normalized growth mostly below about 0.91 (no sharp cut-off); inconclusive = no clear call, values can overlap the other calls; inactive = mostly above about 0.92. Some of the results follow.

Assay: chemical genetic growth profiling, strain panel (AID 1159580);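 note: tested at 20 µM; growth read once vehicle control cultures reached saturation at 30 °C; 1 = growth at the plate median or of vehicle wells; lower values mean less growth of the strain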
Conditions: growth OD
[1] = S. cerevisiae deletion strains, locus YAL013W, strain DEP1, hits give low values
[2] = S. cerevisiae deletion strains, locus YCL061C, strain MRC1, hits give low values
[3] = S. cerevisiae deletion strains, locus YGR078C, strain PAC10, hits give low values
[4] = S. cerevisiae deletion strains, locus YHR030C, strain SLT2, hits give low values
[5] = S. cerevisiae deletion strains, locus YMR263W, strain SAP30, hits give low values
[6] = S. cerevisiae deletion strains, locus YNL153C, strain GIM3, hits give low values
[7] = S. cerevisiae deletion strains, locus YNL322C, strain KRE1, hits give low values
[8] = S. cerevisiae deletion strains, locus YAL040C, strain CLN3, hits give low values
[9] = S. cerevisiae deletion strains, locus YER002W, strain NOP16, hits give low values
[10] = S. cerevisiae deletion strains, locus YNL175C, strain NOP13, hits give low values
[11] = S. cerevisiae deletion strains, locus YNL197C, strain WHI3, hits give low values
[12] = S. cerevisiae deletion strains, locus YNL224C, strain SQS1, hits give low values
[13] = S. cerevisiae deletion strains, locus YOR083W, strain WHI5 (second series), hits give low values

Measured: normalized growth

O=C1c2ccccc2C(=O)C1(c1ccccc1)[N+](=O)[O-]
active: [1] 0.848 | S. cerevisiae deletion strains, locus YBR229C, strain ROT2, hits give low values 0.78 | [2] 0.818 | S. cerevisiae deletion strains, locus YDL101C, strain DUN1, hits give low values 0.776 | S. cerevisiae deletion strains, locus YDL134C, strain PPH21, hits give low values 0.897 | [3] 0.664 | [4] 0.587 | S. cerevisiae deletion strains, locus YHR087W, strain rtc3, hits give low values 0.811 | S. cerevisiae deletion strains, locus YJR043C, strain POL32, hits give low values 0.861 | S. cerevisiae deletion strains, locus YJR075W, strain HOC1, hits give low values 0.747 | S. cerevisiae deletion strains, locus YLR039C, strain RIC1, hits give low values 0.734 | S. cerevisiae deletion strains, locus YLR262C, strain YPT6, hits give low values 0.8 | S. cerevisiae deletion strains, locus YMR219W, strain ESC1, hits give low values 0.832 | [5] 0.813 | [6] 0.803 | S. cerevisiae deletion strains, locus YNR030W, strain Alg12, hits give low values 0.0637 | S. cerevisiae deletion strains, locus YPL055C, strain LGE1, hits give low values 0.799 | S. cerevisiae deletion strains, locus YPL241C, strain CIN2, hits give low values 0.0628
inactive: S. cerevisiae deletion strains, locus YEL061C, strain CIN8, hits give low values 0.943 | S. cerevisiae deletion strains, locus YLR058C, strain SHM2 (second series), hits give low values 1.03 | S. cerevisiae deletion strains, locus YLR085C, strain ARP6, hits give low values 0.975 | S. cerevisiae deletion strains, locus YML094W, strain GIM5, hits give low values 0.946 | S. cerevisiae deletion strains, locus YMR307W, strain GAS1, hits give low values 0.919 | S. cerevisiae deletion strains, locus YNL298W, strain CLA4 (second series), hits give low values 0.956 | [7] 1.01 | S. cerevisiae deletion strains, locus YOL006C, strain TOP1, hits give low values 0.893 | S. cerevisiae deletion strains, locus YPR135W, strain CTF4, hits give low values 0.798 | S. cerevisiae strains, strain wild type, hits give low values 0.985

O=C1NC(=O)C(c2ccccc2)(c2ccccc2)N1
inactive: [1] 1.01 | [8] 1.1 | S. cerevisiae deletion strains, locus YCL061C, strain MRC1 (second series), hits give low values 1 | S. cerevisiae deletion strains, locus YDR363W, strain ESC2, hits give low values 1.02 | [9] 0.991 | [3] 1.02 | S. cerevisiae deletion strains, locus YNL128W, strain TEP1, hits give low values 1 | [10] 0.993 | [11] 1.01 | [12] 0.975 | [7] 1.03 | [13] 1.03

CN(C)CCCC1(c2ccc(F)cc2)OCc2cc(C#N)ccc21 (centres undefined)
inactive: S. cerevisiae deletion strains, locus YAL021C, strain ccr4, hits give low values 0.999 | S. cerevisiae deletion strains, locus YAL026C, strain drs2, hits give low values 0.995 | S. cerevisiae deletion strains, locus YAL030W, strain snc1, hits give low values 0.987 | [8] 0.984 | S. cerevisiae deletion strains, locus YBL061C, strain skt5, hits give low values 0.991 | S. cerevisiae deletion strains, locus YBR009C, strain hhf1, hits give low values 0.979 | S. cerevisiae deletion strains, locus YBR023C, strain chs3, hits give low values 0.987 | S. cerevisiae deletion strains, locus YBR171W, strain sec66, hits give low values 0.983 | S. cerevisiae deletion strains, locus YBR231C, strain swc5, hits give low values 0.981 | S. cerevisiae deletion strains, locus YBR279W, strain paf1, hits give low values 0.979 | S. cerevisiae deletion strains, locus YCL011C, strain gbp2, hits give low values 0.99 | S. cerevisiae deletion strains, locus YCL016C, strain dcc1, hits give low values 0.997 | [2] 0.987 | S. cerevisiae deletion strains, locus YCL069W, strain vba3, hits give low values 0.992 | S. cerevisiae deletion strains, locus YCR088W, strain abp1, hits give low values 0.983 | S. cerevisiae deletion strains, locus YDL005C, strain med2, hits give low values 0.985 | S. cerevisiae deletion strains, locus YDL040C, strain nat1, hits give low values 0.985 | S. cerevisiae deletion strains, locus YDR001C, strain nth1, hits give low values 0.981 | S. cerevisiae deletion strains, locus YDR069C, strain doa4, hits give low values 0.983 | S. cerevisiae deletion strains, locus YDR137W, strain rgp1, hits give low values 0.991 | S. cerevisiae deletion strains, locus YDR159W, strain sac3, hits give low values 0.985 | S. cerevisiae deletion strains, locus YDR195W, strain ref2 0.946 | S. cerevisiae deletion strains, locus YDR297W, strain sur2, hits give low values 0.993 | S. cerevisiae deletion strains, locus YDR334W, strain swr1, hits give low values 0.983 | S. cerevisiae deletion strains, locus YDR335W, strain msn5, hits give low values 0.991 | S. cerevisiae deletion strains, locus YDR392W, strain spt3, hits give low values 0.894 | S. cerevisiae deletion strains, locus YEL003W, strain gim4, hits give low values 0.987 | S. cerevisiae deletion strains, locus YEL037C, strain rad23, hits give low values 1 | S. cerevisiae deletion strains, locus YEL061C, strain CIN8 (second series), hits give low values 0.986 | [9] 0.994 | S. cerevisiae deletion strains, locus YER015W, strain faa2, hits give low values 0.985 | S. cerevisiae deletion strains, locus YER016W, strain bim1, hits give low values 0.985 | S. cerevisiae deletion strains, locus YER111C, strain swi4, hits give low values 0.983 | S. cerevisiae deletion strains, locus YER155C, strain BEM2 (second series), hits give low values 0.944 | S. cerevisiae deletion strains, locus YFR010W, strain ubp6, hits give low values 0.976 | S. cerevisiae deletion strains, locus YGL167C, strain pmr1, hits give low values 0.99 | S. cerevisiae deletion strains, locus YGL173C, strain kem1, hits give low values 0.989 | S. cerevisiae deletion strains, locus YGL227W, strain vid30, hits give low values 0.989 | S. cerevisiae deletion strains, locus YGL240W, strain doc1, hits give low values 0.97 | S. cerevisiae deletion strains, locus YGL253W, strain hxk2, hits give low values 0.993 | S. cerevisiae deletion strains, locus YGR229C, strain SMI1, hits give low values 1.01 | S. cerevisiae deletion strains, locus YHR013C, strain ard1, hits give low values 0.975 | S. cerevisiae deletion strains, locus YHR027C, strain rpn1, hits give low values 0.985 | [4] 1.02 | S. cerevisiae deletion strains, locus YHR079C, strain IRE1, hits give low values 1.03 | S. cerevisiae deletion strains, locus YHR142W, strain chs7, hits give low values 1 | S. cerevisiae deletion strains, locus YJL092W, strain hpr5, hits give low values 0.995 | S. cerevisiae deletion strains, locus YJL095W, strain BCK1 (second series), hits give low values 0.989 | S. cerevisiae deletion strains, locus YJL095W, strain BCK1, hits give low values 1.03 | S. cerevisiae deletion strains, locus YJL115W, strain asf1, hits give low values 0.985 | S. cerevisiae deletion strains, locus YJL129C, strain trk1, hits give low values 1 | S. cerevisiae deletion strains, locus YJL154C, strain vps35, hits give low values 0.989 | S. cerevisiae deletion strains, locus YJL164C, strain tpk1, hits give low values 0.987 | S. cerevisiae deletion strains, locus YJL166W, strain qcr8, hits give low values 1 | S. cerevisiae deletion strains, locus YJL187C, strain SWE1, hits give low values 0.987 | S. cerevisiae deletion strains, locus YJR066W, strain TOR1, hits give low values 0.998 | S. cerevisiae deletion strains, locus YKL160W, strain elf1, hits give low values 1 | S. cerevisiae deletion strains, locus YKR026C, strain gcn3, hits give low values 0.96 | S. cerevisiae deletion strains, locus YKR091W, strain srl3, hits give low values 0.991 | S. cerevisiae deletion strains, locus YLL001W, strain dnm1, hits give low values 0.994 | S. cerevisiae deletion strains, locus YLL026W, hits give low values 0.986 | S. cerevisiae deletion strains, locus YLL041C, strain sdh2, hits give low values 0.992 | S. cerevisiae deletion strains, locus YLR027C, strain aat2, hits give low values 0.98 | S. cerevisiae deletion strains, locus YLR113W, strain HOG1, hits give low values 1.01 | S. cerevisiae deletion strains, locus YLR221C, strain rsa3, hits give low values 1 | S. cerevisiae deletion strains, locus YLR258W, strain gsy2, hits give low values 0.98 | S. cerevisiae deletion strains, locus YLR262C, strain YPT6 (second series), hits give low values 1.05 | S. cerevisiae deletion strains, locus YLR320W, strain mms22, hits give low values 0.993 | S. cerevisiae deletion strains, locus YLR342W, strain FKS1, hits give low values 0.999 | S. cerevisiae deletion strains, locus YLR357W, strain rsc2, hits give low values 0.952 | S. cerevisiae deletion strains, locus YLR370C, strain arc18, hits give low values 0.989 | S. cerevisiae deletion strains, locus YLR384C, strain iki3, hits give low values 0.98 | S. cerevisiae deletion strains, locus YML120C, strain ndi1, hits give low values 0.978 | S. cerevisiae deletion strains, locus YMR058W, strain fet3, hits give low values 0.993 | S. cerevisiae deletion strains, locus YMR125W, strain sto1, hits give low values 0.951 | S. cerevisiae deletion strains, locus YMR129W, hits give low values 0.999 | S. cerevisiae deletion strains, locus YMR205C, strain PFK2, hits give low values 0.946 | S. cerevisiae deletion strains, locus YMR231W, strain pep5, hits give low values 0.984 | [5] 0.962 | S. cerevisiae deletion strains, locus YNL071W, strain lat1, hits give low values 0.99 | [6] 0.997 | [10] 1 | S. cerevisiae deletion strains, locus YNL183C, strain NPR1, hits give low values 1 | [11] 1 | S. cerevisiae deletion strains, locus YNL209W, strain ssb2, hits give low values 0.992 | [12] 1.02 | S. cerevisiae deletion strains, locus YNL248C, strain rpa49, hits give low values 0.99 | S. cerevisiae deletion strains, locus YNL322C, strain KRE1 (second series), hits give low values 0.986 | S. cerevisiae deletion strains, locus YNR049C, strain mso1, hits give low values 0.982 | S. cerevisiae deletion strains, locus YOR001W, strain rrp6, hits give low values 0.987 | S. cerevisiae deletion strains, locus YOR070C, strain gyp1, hits give low values 0.985 | S. cerevisiae deletion strains, locus YOR080W, strain dia2, hits give low values 0.99 | [13] 1.01 | S. cerevisiae deletion strains, locus YOR083W, strain WHI5, hits give low values 0.999 | S. cerevisiae deletion strains, locus YOR106W, strain vam3, hits give low values 1.01 | S. cerevisiae deletion strains, locus YOR231W, strain MKK1, hits give low values 1.03 | S. cerevisiae deletion strains, locus YOR265W, strain rbl2, hits give low values 0.987 | S. cerevisiae deletion strains, locus YOR270C, strain vph1, hits give low values 0.996 | S. cerevisiae deletion strains, locus YOR290C, strain snf2, hits give low values 0.985 | S. cerevisiae deletion strains, locus YPL051W, strain arl3, hits give low values 0.997 | S. cerevisiae deletion strains, locus YPL078C, strain atp4, hits give low values 1 | S. cerevisiae deletion strains, locus YPL106C, strain sse1, hits give low values 0.959 | S. cerevisiae deletion strains, locus YPL240C, strain hsp82, hits give low values 1 | S. cerevisiae deletion strains, locus YPL256C, strain CLN2, hits give low values 1.04
